Over roughly 33,000 sequences, “E-score (-0.5 to 0.5)” has its median near -0.053; the highest 2% begin near 0.37. The entries come from a sample that favours the highest values as a whole.
target: Hap1 (UniProt P0CE41); test: PBM E-score (8-mer binding enrichment) (E-score (-0.5 to 0.5)); higher = stronger / more preferred TF binding; conditions: protein concentration: 200 nM; construct: GST-DNA-binding domain
Outline: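 Bound GST-tagged yeast transcription factors, applied at about 100-200 nM to double-stranded universal all-10-mer Agilent arrays, were detected with fluorescent anti-GST. Scans were normalised with masliner. A modified Wilcoxon-Mann-Whitney statistic, the E-score, was assigned to each ungapped eight-base word pooled with its reverse complement by the Universal PBM Analysis Suite.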

Sequence of UniProt P0CE41 (P0CE41 whole entry, the tested form may be a part): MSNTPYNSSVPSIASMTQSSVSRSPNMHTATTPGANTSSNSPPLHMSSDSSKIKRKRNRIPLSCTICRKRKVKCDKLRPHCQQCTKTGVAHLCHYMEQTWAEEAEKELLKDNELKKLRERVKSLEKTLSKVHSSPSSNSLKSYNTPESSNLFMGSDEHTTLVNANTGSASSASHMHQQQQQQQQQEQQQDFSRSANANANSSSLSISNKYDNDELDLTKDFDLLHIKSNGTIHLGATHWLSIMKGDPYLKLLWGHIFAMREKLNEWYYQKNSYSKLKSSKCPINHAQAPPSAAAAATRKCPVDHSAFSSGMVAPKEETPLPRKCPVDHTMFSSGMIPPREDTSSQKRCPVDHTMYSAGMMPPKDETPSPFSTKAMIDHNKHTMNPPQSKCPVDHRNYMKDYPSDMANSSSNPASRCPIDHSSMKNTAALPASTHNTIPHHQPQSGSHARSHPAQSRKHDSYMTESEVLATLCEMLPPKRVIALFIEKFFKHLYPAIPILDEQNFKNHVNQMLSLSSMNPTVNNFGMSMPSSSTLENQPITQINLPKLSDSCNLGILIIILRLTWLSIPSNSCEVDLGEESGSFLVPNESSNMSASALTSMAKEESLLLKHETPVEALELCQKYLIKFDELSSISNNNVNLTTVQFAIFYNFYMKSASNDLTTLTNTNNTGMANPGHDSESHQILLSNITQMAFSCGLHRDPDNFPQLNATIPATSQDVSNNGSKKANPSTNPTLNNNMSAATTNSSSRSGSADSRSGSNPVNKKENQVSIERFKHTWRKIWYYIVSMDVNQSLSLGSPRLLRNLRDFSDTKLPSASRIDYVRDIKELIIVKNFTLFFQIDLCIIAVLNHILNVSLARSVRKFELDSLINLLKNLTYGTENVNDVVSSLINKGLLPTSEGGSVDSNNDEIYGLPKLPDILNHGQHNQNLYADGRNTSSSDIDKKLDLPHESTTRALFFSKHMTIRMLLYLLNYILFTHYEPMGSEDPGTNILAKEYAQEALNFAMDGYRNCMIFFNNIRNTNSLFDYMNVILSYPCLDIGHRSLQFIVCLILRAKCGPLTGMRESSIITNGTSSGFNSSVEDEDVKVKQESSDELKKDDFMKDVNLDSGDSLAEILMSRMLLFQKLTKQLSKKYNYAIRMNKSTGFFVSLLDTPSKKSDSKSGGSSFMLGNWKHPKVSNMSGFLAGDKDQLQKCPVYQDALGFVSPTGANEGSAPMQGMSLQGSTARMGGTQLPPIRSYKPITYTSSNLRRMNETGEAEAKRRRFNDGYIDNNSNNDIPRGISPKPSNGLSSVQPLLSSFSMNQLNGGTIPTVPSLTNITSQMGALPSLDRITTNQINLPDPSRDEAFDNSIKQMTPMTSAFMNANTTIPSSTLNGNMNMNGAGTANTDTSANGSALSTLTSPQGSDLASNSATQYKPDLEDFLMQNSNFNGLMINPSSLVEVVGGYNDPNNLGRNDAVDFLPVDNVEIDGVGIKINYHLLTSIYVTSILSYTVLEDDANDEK

Sequence | PBM E-score
TAGACACA | -0.156
CTCGGAGC | 0.322
ATCGGCGG | 0.408
GGGGTTAC | 0.218
CCGGACCG | 0.431
GAGGCACA | -0.112
TCGGCCGA | 0.48
AGGAGTTC | -0.143
AGAATCAT | -0.259
GCCGGCAC | 0.327
CGTGAGAC | 0.00208
AATGGTGT | -0.0527
GGCCGCGA | 0.0621
GGCATAAA | 0.102
CTCTCCGA | 0.203
CGACTTAA | -0.169
ACCCTGGC | -0.146
GCTTGACA | -0.139
CGGGATTA | 0.454
ATTTCTGG | -0.13
CGGAAGTC | 0.305
AGCCGGAT | 0.418
ATCTCGGG | 0.356
AAAGTCCG | 0.446
CGGCCGGC | 0.422

Sequence | PBM E-score
GGATCGAC | 0.17
ACGGACGA | 0.359
ATCGGCCG | 0.443
CTTCCGGC | 0.275
ATCCGACA | 0.305
CCGGCCGG | 0.456
GCGTCTAA | -0.0983
CCGGCCTA | 0.288
CGTTCGTA | 0.0644
TGGAAACA | -0.0875
AATTCCGA | 0.43
ACCACTTA | -0.00971
CTACCGCA | 0.108
ACGACCGA | 0.275
CCGCCGAA | 0.38
ACTCCGGC | 0.389
CACTCCGC | 0.156
GACACGTA | -0.194
CCATTAGG | -0.215
AGTGCCAT | -0.0559
CGGGCCTC | 0.192
AAACACCG | 0.388
GTTCGGTA | 0.249
CTATTTCA | -0.0144
AATCTCGT | 0.0299

Sequence | PBM E-score
ACTCCGGG | 0.39
ATCGGGCA | 0.238
GATCCGGC | 0.375
CCTCTTCC | -0.0207
TTGCAAAA | -0.00902
CCGGAGGC | 0.286
GACCGGGC | 0.331
AACGCGAA | 0.121
ATCGGAGA | 0.415
CCGATCGA | 0.325
AATCCGCG | 0.244
CGGACAAG | 0.357
CGGACCCC | 0.233
ATGCCGGC | 0.287
CTTGGTGA | -0.102
CCGGACTA | 0.404
AGTTTGGA | -0.274
AAGACCGA | 0.413
CTCGGGAC | 0.263
TGACTCAA | -0.251
AAAGGTGG | -0.156
CTTTCGTA | -0.158
AAGAACTT | -0.101
ACGACCGG | 0.292
ACCGGGAA | 0.35

Sequence | PBM E-score
GACCAACA | 0.0331
CATTAGCA | -0.142
GCACAGAC | 0.0195
ACGTCCGA | 0.386
AGGCCGAG | 0.303
CCGCCGGC | 0.373
CGCCGCCG | 0.276
CGCCGTCC | 0.0969
CGAACCAG | -0.00442
GAAACGTA | -0.151
ATATTTCG | 0.235
ACGGCCAA | 0.166
GCTCAGTA | -0.239
TACCCCTA | -0.146
ACGGAAAG | 0.232
CTCGAAGA | -0.152
CCCGGGCC | 0.387
ATTTGGTC | 0.141
CGGACGAC | 0.371
CCGCTATA | 0.27
CCGTCTGA | -0.0177
GCGGTGTA | -0.063
CGGCTGAC | 0.192
ATTTACCA | 0.0182
AGTCGGAC | 0.318

Sequence | PBM E-score
TACTCCGA | 0.375
CTTTCAGC | 0.0716
AACCGGCT | 0.252
AGCAGCTG | -0.167
CTCGGCGA | 0.383
ACGGAAAA | 0.317
AGCCCGGC | 0.272
AGATTCGA | -0.117
AACTCGCG | 0.0253
GGGACATA | 0.0939
AGTACTTC | 0.153
CTAACAGA | -0.101
GTCGATAA | -0.0382
GCCCAGCA | -0.0648
CCAGGCCC | -0.0511
AGGGCGTA | -0.137
ATCCGCCC | 0.243
AACGGAAT | 0.306
CGAGTACG | 0.0449
AAAAGGTT | -0.211
ACCCGGGG | 0.306
CGGCTTAG | 0.229
ACGTCGGA | 0.256
AAGTCCTG | -0.0784
GACTCGGA | 0.405

Sequence | PBM E-score
AGACAAAC | -0.0936
CTCCGCAC | 0.0685
CGGAGCTA | 0.443
AGCCGATC | 0.245
CATGCCGG | 0.298
CCGATAGA | 0.405
TACCGACA | 0.209
CGGCCGAG | 0.449
ACCGTCCC | 0.141
GTCCGGCA | 0.35
ATACGTCA | 0.0245
CCATGGCC | -0.0324
AGGGCCCG | 0.106
CGACCTAA | 0.161
CTCAGCTA | -0.214
AAATCGGC | 0.303
TCCGAGAA | 0.381
AGGACTTA | 0.18
AATGCCGT | 0.334
GCCGACCC | 0.139
GCGTCGGA | 0.375
ACAGGGCC | 0.115
CAGGGGAG | -0.137
AACACCGC | 0.278
ATCGGGCG | 0.36

Sequence | PBM E-score
AGAGCGAT | 0.0667
GCTCGGCC | 0.375
ATCGGATA | 0.404
CGACCGTA | 0.0335
CATGGACA | -0.324
CCGTCTCC | 0.126
ATATATCC | 0.399
AAACCCGA | 0.439
ATAACCGC | 0.157
CTATATCC | 0.202
AATTTACC | 0.0607
CGGCGATA | 0.472
AACGATAG | 0.118
CGGACGGC | 0.327
GACAGAGC | -0.162
ATACGGTG | 0.0257
CTACGATA | -0.179
AATCCCGT | 0.372
GCATAGAC | -0.19
CCGCGGTA | 0.303
CGATATCG | 0.388
GCAAGAGC | -0.151

From the supplement of paper PMC3334620
